Assay results published in PubChem BioAssay (NCATS).
Inconclusive results are not listed. Where a call stands in place of a potency, no number is given. The source made the active and inactive calls. Calls follow the shape of the dose curve; as a rule, active = well fitted inhibition curve with a large enough effect; inconclusive = small, poorly fitted or top-dose-only effect; inactive = flat fitted curve, though single readings scatter.

Columns and labels:
[1] = molecular target: Glutathione peroxidase 1 (Homo sapiens) (UniProt P07203); assay: Primary qHTS Assay for Inhibitors of Recombinant Selenoprotein Glutathione Peroxidase 1 (GPX1) (AID 1845191); conditions: outcome: dose series up to 48.8 µM; also: nearly all actives have a fitted effect of over 65% in size
How it was run: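 GR-coupled assay: compounds preincubated 30 min at room temperature with GPX1, then reaction started with CHP; final 10 nM GPX1, 1 mM GSH, 0.5 mM CHP, 0.5 mM NADPH, 100 nM GR, 0.01% BSA, pH 7.5 Tris buffer. NADPH fluorescence (340/450 nm) read at 0 and 15 min.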

[2] = molecular target: Phospholipid hydroperoxide glutathione peroxidase GPX4 (Homo sapiens) (UniProt P36969); assay: Primary qHTS Assay for Inhibitors of Recombinant Selenoprotein Glutathione Peroxidase 4 (GPX4) (AID 1845192); also: nearly all actives have a fitted effect of over 65% in size; also: potency is read from the fitted curve at half-maximal effect
How it was run: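 GR-coupled assay: recombinant GPX4 preincubated 30 min with compound at room temperature; final 200 nM GPX4, 1 mM GSH, 0.5 mM cumene hydroperoxide, 0.5 mM NADPH, 100 nM GR, 0.01% BSA, pH 7.5 Tris. NADPH fluorescence (340/450 nm) read at 0 and 15 min.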

[3] = molecular target: Luciferin 4-monooxygenase (Photinus pyralis) (UniProt P08659); assay: Primary firefly luciferase (FLuc) qHTS assay for identification of artifact compounds. (AID 1845220); conditions: outcome: dose series up to 54.1 µM; also: nearly all actives have a fitted effect of over 60% in size
How it was run: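 Enzymatic FLuc inhibition assay: compounds pre-exposed to luciferin/ATP (10 uM each) for 15 min, then purified P. pyralis enzyme at 10 nM added. Read-out: luminescence at 5 min.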

[4] = system: Nanoluciferase (engineered Oplophorus gracilirostris luciferase); assay: Primary Nanoluciferase (NLuc) qHTS assay for identification of artifact compounds. (AID 1845222);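 also: NLuc secreted into diluted conditioned medium of S16 cells; series mostly up to about 54 µM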
How it was run: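 S16 cell supernatant NLuc, 1:55; cpds qHTS; 15 min RT dark; Nano-Glo substrate 1:100, 5 min; luminescence; Hill fit of % inhibition.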

Chain of Glutathione peroxidase 1 (Homo sapiens) (P07203 whole entry, looked up): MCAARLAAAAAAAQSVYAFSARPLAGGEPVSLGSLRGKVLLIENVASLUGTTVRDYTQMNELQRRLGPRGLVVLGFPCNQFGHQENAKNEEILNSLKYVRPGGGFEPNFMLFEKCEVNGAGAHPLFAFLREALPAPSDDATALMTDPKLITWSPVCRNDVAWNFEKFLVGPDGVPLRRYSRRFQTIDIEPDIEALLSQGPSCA
Chain of Phospholipid hydroperoxide glutathione peroxidase GPX4 (Homo sapiens) (P36969 whole entry, looked up): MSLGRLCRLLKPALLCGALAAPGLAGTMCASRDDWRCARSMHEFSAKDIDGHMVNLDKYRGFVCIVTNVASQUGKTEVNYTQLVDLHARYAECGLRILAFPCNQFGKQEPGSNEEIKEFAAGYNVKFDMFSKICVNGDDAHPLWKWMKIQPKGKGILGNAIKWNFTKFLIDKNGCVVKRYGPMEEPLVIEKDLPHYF

| Structure (SMILES) | outcome [1] | Potency [2] | outcome [3] | outcome [4] |
| --- | --- | --- | --- | --- |
| CC(Cc1ccccc1)NCc1ccccc1Cl (centres undefined) | inactive | inactive |  |  |
| Cc1cccc(Cc2cnc[nH]2)c1C | inactive | inactive |  |  |
| CCC(=O)O[C@H]1CC[C@H]2[C@@H]3CCC4=CC(=O)CC[C@]4(C)[C@H]3CC[C@]12C | inactive | inactive |  |  |
| C[C@@H]1O[C@@H](O[C@@H]2C=C3CC[C@@H]4[C@H](CC[C@]5(C)[C@@H](c6ccc(=O)oc6)CC[C@]45O)[C@@]3(C)CC2)[C@H](O)[C@H](O)[C@H]1O | inactive | inactive |  |  |
| COP(=O)(OC)OC=C(Cl)Cl | inactive | inactive |  |  |
| C[C@@H]1C[C@@H]([C@H](O)CC2CC(=O)NC(=O)C2)C(=O)[C@@H](C)C1 | inactive | inactive |  |  |
| COP(=O)(OC)C(O)C(Cl)(Cl)Cl (centres undefined) | inactive | inactive |  |  |
| CCC1(c2cccc(O)c2)CCCCN(C)C1 (centres undefined) | inactive | inactive |  |  |
| CC(C)C(Br)C(=O)NC(N)=O (centres undefined) | inactive | inactive |  |  |
| CC#C[C@]1(O)CC[C@H]2[C@@H]3C[C@H](C)C4=CC(=O)CC[C@]4(C)[C@H]3CC[C@@]21C | inactive | inactive |  |  |
| CC1COC2(c3ccccc3Cl)c3cc(Cl)ccc3NC(=O)CN12 (centres undefined) | inactive | inactive |  |  |
| O=C(CCCN1CCC(n2c(=O)[nH]c3ccccc32)CC1)c1ccc(F)cc1 | inactive | inactive |  |  |
| C=CCOC(Cn1ccnc1)c1ccc(Cl)cc1Cl (centres undefined) | inactive | inactive |  |  |
| CNC(=O)Oc1cccc2ccccc12 | inactive | inactive |  |  |
| CC(Cc1ccccc1)NCCCCl (centres undefined) | inactive | inactive |  |  |
| CN(C)C(=O)Oc1cc(OC(=O)N(C)C)cc(C(O)CNC(C)(C)C)c1 (centres undefined) | inactive | inactive |  |  |
| CCCOC(=O)Cc1ccc(OCC(=O)N(CC)CC)c(OC)c1 | inactive | inactive | inactive | inactive |
| Oc1ccc([C@H]2CNCc3c2ccc(O)c3O)cc1O | inactive | inactive |  |  |
| CN(C)C(=S)SSC(=S)N(C)C | inactive | inactive |  |  |
| COc1ccc2c(C(=O)c3ccc(Cl)cc3)c(C)n(CC(=O)O)c2c1 | inactive | inactive | inactive | inactive |
| C[N+]1(C)[C@@H]2CC[C@H]1CC(OC(=O)C(CO)c1ccccc1)C2 (some centres undefined) | inactive | inactive |  |  |

| Structure (SMILES) | outcome [1] | Potency [2] | outcome [3] | outcome [4] |
| --- | --- | --- | --- | --- |
| O=C(N[C@H]1N=C(c2ccccc2F)c2cccc3c2N(CC3)C1=O)c1cc2ccccc2[nH]1 | inactive |  | inactive | inactive |
| CCOC(=O)NC(C)(C)Cc1ccc(Cl)cc1 | inactive | inactive | inactive | inactive |
| CCCCCCCCCCCC[N+](C)(C)CCOc1ccccc1 | inactive | inactive |  |  |
| CCOC(=O)c1cncn1C(C)c1ccccc1 (centres undefined) | inactive | inactive | inactive | inactive |
| CC[C@H]1C[C@H]2[C@@H]3CCC4=CC(=O)CC[C@@H]4[C@H]3CC[C@]2(C)[C@H]1O | inactive | inactive | inactive | inactive |
| CCCCCCCCC(=O)NCc1ccc(O)c(OC)c1 | inactive | inactive |  |  |
| O=c1n(Cl)c(=O)n(Cl)c(=O)n1Cl |  | inactive |  |  |
| CCN(CC)Cc1nccn1-c1ccc([N+](=O)[O-])cc1C(=O)c1ccccc1Cl | inactive | inactive |  |  |
| CCOC(=O)c1ncn2c1CN(C)C(=O)c1c(I)cccc1-2 | inactive | inactive | inactive | inactive |
| CCCC[N+]1(C)[C@@H]2CC(OC(=O)[C@H](CO)c3ccccc3)C[C@H]1[C@@H]1O[C@@H]12 (some centres undefined) | inactive | inactive | inactive | inactive |
| CC(CC(C(N)=O)(c1ccccc1)c1ccccc1)N(C)C (centres undefined) | inactive | inactive |  |  |
| C#C[C@]1(O)CC[C@H]2[C@@H]3CCC4=CC(=O)CCC4=C3C=C[C@@]21CC |  | 10 µM (active) |  |  |
| C[C@]12Cc3nonc3C[C@@H]1CC[C@@H]1[C@@H]2CC[C@@]2(C)[C@H]1CC[C@]2(C)O | inactive | inactive |  |  |
| Cc1ccc([N+](=O)[O-])[c]2c1[O][Hg]2 |  | inactive |  |  |
| Nc1ccccc1C(=O)OCC(O)CO (centres undefined) | inactive | inactive |  |  |
| CCCCC1C(=O)NC(=O)N(C2CCCCC2)C1=O (centres undefined) | inactive | inactive | inactive | inactive |
| CCOC(=O)C1(c2ccccc2)CCN(CCc2ccc(N)cc2)CC1 | inactive | inactive |  |  |
| Cc1c(Cl)c(=O)oc2cc(OP(=O)(OCCCl)OCCCl)ccc12 |  | inactive |  |  |
| CCC(=O)C(CCN(C)C)(c1ccccc1)c1ccccc1 | inactive | inactive |  |  |
| O=C(N[C@@H]1N=C(c2ccccc2F)c2cccc3c2N(CC3)C1=O)c1cc2ccccc2[nH]1 |  | inactive |  | inactive |
| O=C(O)CCCCCCNC1c2ccccc2CCc2ccccc21 | inactive | inactive | inactive | inactive |
